Assay results taken from PubChem BioAssay (NCI).
The panel holds about 79,000 compounds, 15% with a hit somewhere; the sample as a whole holds those more often. A number with no mark means an inactive call. Active and inactive are the calls of the source. Rule as the data show it: active = growth inhibition above about 70%; inactive = the rest.

Assays:
[1] = NCI Yeast Anticancer Drug Screen. Data for the rad50 strain (AID 155);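 also: 0% = growth of vehicle-only cultures of the same strain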; conditions: S. cerevisiae rad50 strain growth inhibition, active compounds read high
Outline: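 Cells are treated with compound, grown, and their growth is then scored against vehicle-only cultures of the same repair-deficient yeast strain.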

[2] = NCI Yeast Anticancer Drug Screen. Data for the sgs1 mgt1 strain (AID 161);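 also: 0% = growth of cultures given vehicle only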; conditions: S. cerevisiae sgs1 mgt1 strain, active compounds read high
Outline: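 Percent growth inhibition was derived by comparing compound-exposed mutant yeast with vehicle-exposed cultures. The strain carries alterations in DNA damage repair.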

[3] = NCI Yeast Anticancer Drug Screen. Data for the cln2 rad14 strain (AID 165);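 also: 0% = growth equal to vehicle treated cultures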; conditions: S. cerevisiae cln2 rad14 strain, active compounds read high
Outline: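 Readout is yeast growth inhibition versus vehicle-treated controls, using a strain with cln2 and rad14 alterations exposed to compound.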

[4] = NCI Yeast Anticancer Drug Screen. Data for the bub3 strain (AID 167); conditions: S. cerevisiae bub3 mutant strain, active compounds read high
Outline: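 Part of a panel of yeast mutants defective in DNA damage repair or cell cycle regulation. Each strain is grown with compound, and inhibition is calculated relative to solvent-treated cultures.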

[5] = NCI Yeast Anticancer Drug Screen. Data for the mlh1 rad18 strain (AID 175); conditions: S. cerevisiae mlh1 rad18 strain growth inhibition, active compounds read high
Outline: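 Genetically defined yeast (DNA repair-deficient) exposed to compounds; growth inhibition determined relative to vehicle.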

[6] = NCI Yeast Anticancer Drug Screen. Data for the mec2-1 strain (AID 157); conditions: S. cerevisiae mec2-1 strain, active compounds read high
Outline: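 Mutant yeast (mec2-1) grown with compound; growth inhibition relative to vehicle control reported.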

[7] = at 5.0 µM (retest, dose inferred, filed as 0.5)
[8] = at 50.0 µM (retest, dose inferred, filed as 5.0)

SMILES	growth inhibition [1, 7]	growth inhibition [1, 8]	growth inhibition ([1]; at 50.0 µM)	growth inhibition [2, 7]	growth inhibition [2, 8]	growth inhibition [3, 7]	growth inhibition [3, 8]	growth inhibition [4, 7]	growth inhibition [4, 8]	growth inhibition [5, 7]	growth inhibition [5, 8]	growth inhibition ([5]; at 50.0 µM)	growth inhibition [6, 7]	growth inhibition [6, 8]	growth inhibition ([6]; at 50.0 µM)	growth inhibition ([3]; at 50.0 µM)	growth inhibition ([4]; at 50.0 µM)	growth inhibition ([2]; at 50.0 µM)
O=C1CCC2(C=C(Br)C(=O)C(Br)=C2)O1	42%	87% (active)	91.8% (active)	92% (active)	99% (active)	91% (active)	99% (active)	92% (active)	100% (active)	31%	94% (active)	92.3% (active)	–	–	–	–	–	–
COc1c(C)c2c(c(O)c1C/C=C(\C)CCC(=O)O)C(=O)OC2	31%	86% (active)	85.3% (active)	–	–	32%	95% (active)	17%	91% (active)	38%	92% (active)	–	11%	88% (active)	90.9% (active)	90.2% (active)	89.2% (active)	–
O=C1C=C(Cl)C(=O)c2ccccc21	90% (active)	99% (active)	99% (active)	–	–	31%	98% (active)	47%	99% (active)	53%	99% (active)	99% (active)	35%	100% (active)	99% (active)	99.1% (active)	98.8% (active)	–
Cc1ccc(NC(=S)C#N)cc1Cl	46%	44%	56.7%	41%	60%	37%	40%	46%	45%	45%	53%	4.7%	–	–	–	46.1%	69.9%	77.3% (active)
O=C1/C(=C/c2ccccn2)CCc2ccccc21	30%	94% (active)	84.7% (active)	11%	85% (active)	32%	92% (active)	-8%	98% (active)	-15%	97% (active)	84.2% (active)	–	–	–	46.2%	89.4% (active)	83.4% (active)
O/N=C1\c2ccccc2-c2ccc(F)cc21	20%	90% (active)	95% (active)	13%	87% (active)	5%	71% (active)	1%	77% (active)	13%	78% (active)	93.8% (active)	–	–	–	63%	91.1% (active)	91.6% (active)
Cc1ccc(Nc2n[nH]c(=S)s2)cc1F	37%	90% (active)	85.8% (active)	8%	79% (active)	49%	80% (active)	28%	80% (active)	27%	84% (active)	77.2% (active)	46%	93% (active)	78.2% (active)	–	–	–
CCSC(=O)c1ccc([N+](=O)[O-])o1	20%	99% (active)	–	31%	100% (active)	9%	99% (active)	13%	100% (active)	-9%	99% (active)	–	6%	100% (active)	–	–	–	–
C/C(=N\NC(=S)N(C)C)c1ccccn1	94% (active)	98% (active)	–	93% (active)	99% (active)	91% (active)	97% (active)	95% (active)	99% (active)	95% (active)	98% (active)	–	92% (active)	99% (active)	–	89.3% (active)	88.7% (active)	88.6% (active)
S=c1[nH]c(=S)c2[nH]c(=S)[nH]c2[nH]1	-1%	0%	–	5%	11%	-13%	-13%	6%	6%	-23%	-23%	–	2%	6%	–	–	–	–
CCC(C)(C)N(CC(=O)O)CC(=O)O	-6%	-1%	–	2%	-1%	4%	-2%	3%	-1%	-6%	17%	–	2%	-5%	–	–	–	–
Nc1ncnc2c(C3OC(CO)C(O)C3O)c[nH]c12 (configuration not stated)	26%	92% (active)	–	35%	96% (active)	28%	82% (active)	45%	94% (active)	36%	94% (active)	–	14%	92% (active)	–	88.2% (active)	71.1% (active)	89% (active)
